Compound activity as filed in PubChem.
An excerpt weighted towards active compounds, which were near 6.9% of everything screened.
Vif-A3G inh: blocks the Vif interaction with human APOBEC3G; Q9HC16; HeLa A3G-eYFP + Vif (tagged APOBEC3G with the HIV-1 protein that degrades it), YFP fluorescence, overnight; Potency, µM (doses to about 46.1 µM), inactives show at the top dose activity, negative = active, most hits filed as inhibitors; 410,000 tested, 0.076% active; also: potency is read from the fitted curve at half-maximal effect; % is scaled to controls: 0 for no effect and ±100 for the full control effect; nearly all actives have a fitted effect of over 60% in size
Target sequence (Q9HC16 whole entry, looked up): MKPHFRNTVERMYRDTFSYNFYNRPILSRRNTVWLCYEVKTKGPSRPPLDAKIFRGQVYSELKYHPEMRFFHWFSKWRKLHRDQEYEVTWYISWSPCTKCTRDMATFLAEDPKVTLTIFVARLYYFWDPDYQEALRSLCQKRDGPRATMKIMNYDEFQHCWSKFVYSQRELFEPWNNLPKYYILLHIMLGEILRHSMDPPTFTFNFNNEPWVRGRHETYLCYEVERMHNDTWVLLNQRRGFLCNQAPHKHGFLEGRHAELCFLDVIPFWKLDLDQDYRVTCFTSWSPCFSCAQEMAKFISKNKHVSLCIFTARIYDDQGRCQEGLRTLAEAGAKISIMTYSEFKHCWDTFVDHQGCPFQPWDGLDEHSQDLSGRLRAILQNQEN
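Read-out is eYFP fluorescence (Ex 488/Em 500-530) from Vif-expressing HeLa A3G-eYFP cells; more signal means A3G escaped Vif-mediated degradation. Cells plated overnight, compound pinned in, incubated overnight at 37 deg C.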
SW480 rerep: DNA re-replication induction in SW480 cells. Potency, µM (doses to about 46.1 µM), for inactives: at the highest dose re-replication activation, actives largely listed as activators. 340,000 tested, 1.8% active. AID 624297. SW480 DNA re-replication, Hoechst DNA content imaging, 48 h; also: potency is read from the fitted curve at half-maximal effect; % of control where 0% means no effect; nearly all actives have a fitted effect of over 55% in size
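Image-based DNA-content assay: after two days of treatment, nuclei were labelled with the DNA dye Hoechst and imaged, and hits were compounds raising the count of nuclei showing high fluorescence intensity.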
Giardia kill: kills Giardia lamblia; Giardia lamblia trophozoite viability; 340,000 tested, 0.15% active; activity change, % at 7.66 µM, hits read low; in the data active = activity change below about -80%; inconclusive = between about -30% and that limit;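 also: parasites exposed to compound for two days anaerobically before the ATP read; % is scaled to controls: 0 for no effect and ±100 for the full control effect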
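Giardia trophozoites, 100 cells per well, were exposed to compounds for 48 hrs at 37 deg C under anaerobic conditions; viability was then read as ATP content by bioluminescence after 15-30 min at room temperature.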
MCF10A rerep: DNA re-replication induction in MCF 10a cells; MCF 10A DNA re-replication, Hoechst nuclear intensity, 48 h; Potency, µM (highest dose often 46.1 µM), for the others: top-dose activity, positive = re-replication, most hits filed as activators; 350,000 tested, 2.9% active; AID 624296; also: potency is read from the fitted curve at half-maximal effect; % of control where 0% means no effect; nearly all actives have a fitted effect of over 50% in size
IL1B secr inh: blocks inflammasome-driven IL-1 beta release. activity change, % at 57.5 µM. 360,000 tested, 4.7% active. THP-1 LPS/ATP IL-1B secretion, AlphaLISA, 16 h; active compounds read low; in the data active = activity change below about -50%; inconclusive = mostly about -30% to -49%; also: % is scaled to controls: 0 for no effect and ±100 for the full control effect
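Secreted IL-1B measured by AlphaLISA bead assay after 16 h compound exposure of THP-1 cells; compounds (final up to 57.5 uM) added 1 h before LPS (250 ng/mL) and ATP (1.25 mM) stimulation; lower signal means less secretion.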
Vif-A3F inh: blocks the Vif interaction with APOBEC3F | 390,000 tested, 0.2% active | AID 602313 | Potency, µM (series often up to 46.1 µM), for the others: at the highest dose activity, negative = active | HeLa A3F-eYFP + Vif (tagged APOBEC3F with the HIV-1 protein that degrades it), YFP fluorescence increase; also: potency is read from the fitted curve at half-maximal effect; % of control where 0% means no effect; nearly all actives have a fitted effect of over 65% in size
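HeLa cells stably expressing Vif plus C-terminally eYFP-tagged A3F were seeded, incubated overnight at 37 deg C, dosed with compound, incubated overnight again at 37 deg C. Yellow fluorescence (Ex 488/Em 500-530) reported blocked Vif-mediated A3F-eYFP degradation.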
Starred values were filed as active, the others as inactive; [ ] = remark or other dose. Unless noted, calls follow the shape of the dose curve; as a rule, active = well fitted curve in the direction sought with a large enough effect; inconclusive = small, poorly fitted or top-dose-only effect, or another doubt; inactive = no such curve, though single readings can be large; an effect the other way counts as inactive or inconclusive.

`COc1ccc(OC)c(CN2CCN(C(=O)c3cccc(S(=O)(=O)Nc4ccc(C)cc4)c3)CC2)c1` gave Vif-A3G inh -0.1%, SW480 rerep 0.8%, Giardia kill -18.6, MCF10A rerep 21.5%, IL1B secr inh -53.2* and Vif-A3F inh -3.8%.
For Cc1c(CCOC(=O)C23CC4CC(CC(C4)C2)C3)sc[n+]1CC#N the results were Vif-A3G inh -10.5%, SW480 rerep -81.5%, Giardia kill -1.5, MCF10A rerep inconclusive, IL1B secr inh -102.1* and Vif-A3F inh -20.6%.
For Nc1ncnc2c1[nH]c(=S)n2C1OC(CO)C(O)C1O (centres undefined) the results were Vif-A3G inh 2.8% and Giardia kill 31.1.
Screening O=C(OCCF)N1CCN(/[N+]([O-])=N/Oc2ccc([N+](=O)[O-])cc2[N+](=O)[O-])CC1 returned Vif-A3G inh -3.0%.
Screening COc1cccc(-c2cc(C(=O)Nc3ccc(N(C)C(C)=O)cc3)c3cc(Br)ccc3n2)c1 returned Vif-A3G inh -4.0%, SW480 rerep 29.7%, Giardia kill -13.6, MCF10A rerep inconclusive, IL1B secr inh -0.9 and Vif-A3F inh 0.4%.
`C/C=C/C(=O)[C@@H](C)[C@@H](/C=C/C[Si](C)(C)C)c1ccccc1` gave Vif-A3G inh -2.0% and Giardia kill -19.1.
`Cc1cccc2c1-c1sc(C(=O)Nc3cccc([N+](=O)[O-])c3C)cc1CO2` gave Vif-A3G inh 0.4%, SW480 rerep 2.5%, Giardia kill 32.7, MCF10A rerep inconclusive, IL1B secr inh -52.3* and Vif-A3F inh -3.7%.
`CSc1ccc(CCNC(=O)CN2C(=O)COc3ccc(S(=O)(=O)N4CCCC4)cc32)cc1` gave Vif-A3G inh 2.3% and Vif-A3F inh 4.6%.
Screening O=C(Nc1ncccn1)C1c2ccccc2Oc2ccccc21 returned Vif-A3G inh -5.2%, SW480 rerep 6.1%, Giardia kill 7.1, MCF10A rerep 2.0%, IL1B secr inh 16.3 and Vif-A3F inh -0.9%.
Cc1cc(C)c(C(=O)/C=C/C=C/c2ccccc2)c(=O)[nH]1 was read as Vif-A3G inh -4.2%, SW480 rerep -0.7%, Giardia kill 6.1, MCF10A rerep inconclusive, IL1B secr inh -79.5* and Vif-A3F inh -15.0%.
`CN1CCC(N(C)C(=O)c2cccc(S(=O)(=O)N3CCc4ccccc43)c2)CC1` gave Vif-A3G inh -0.9%, SW480 rerep -5.3%, Giardia kill -10.4, MCF10A rerep 24.5%, IL1B secr inh -23.8 and Vif-A3F inh -10.1%.
COc1ccccc1CN1CCNC(=O)C1=O was read as Vif-A3G inh 8.5% and Vif-A3F inh 3.7%.
`CCc1ccccc1NC(=O)c1ccc(-c2csc(C)n2)cc1` gave Vif-A3G inh -1.2%, SW480 rerep -3.4%, Giardia kill -15.1, MCF10A rerep 0.5%, IL1B secr inh -9.3 and Vif-A3F inh 1.6%.
CCCC(=O)Nc1nn(CC(C)C)c2nc3cc(C)ccc3cc12 was read as Vif-A3G inh -6.4%, SW480 rerep 21.2%, Giardia kill 12.0, MCF10A rerep inconclusive, IL1B secr inh -8.3 and Vif-A3F inh 7.4%.
Screening COc1cccc(N(CC(=O)NCCSc2ccccn2)S(=O)(=O)c2ccccc2)c1 returned Vif-A3G inh -7.2%, SW480 rerep inconclusive, Giardia kill 14.5, MCF10A rerep 15.1%, IL1B secr inh -59.0* and Vif-A3F inh -13.7%.
For Nc1ncn([C@H]2C[C@H](O)[C@@H](CO)O2)c(=O)n1 the results were Vif-A3G inh 2.3%, SW480 rerep 0.231µM*, Giardia kill inconclusive, MCF10A rerep -1.9%, IL1B secr inh 3.6 and Vif-A3F inh 5.5%.
`O=[N+]([O-])c1cccc(OCCN2CCC(Cc3ccccc3)CC2)c1` gave Vif-A3G inh -0.2%, SW480 rerep 0.7%, Giardia kill 12.3, MCF10A rerep inconclusive, IL1B secr inh -65.9* and Vif-A3F inh -17.1%.
Brc1ccc(CNc2ccc3ncccc3c2)cc1 was read as Vif-A3G inh -0.5%, SW480 rerep -4.9%, Giardia kill -0.9, MCF10A rerep 14.6µM*, IL1B secr inh -12.9 and Vif-A3F inh 1.8%.
Screening CCCCC[C@H]1CN(Cc2ccccc2)C(=O)[C@@H]1CC(=O)NCc1ccccc1 returned Vif-A3G inh -7.2%, SW480 rerep 24.2%, Giardia kill 2.6, MCF10A rerep inconclusive, IL1B secr inh -51.5* and Vif-A3F inh 3.3%.
For CCc1nc2ccc(C(=O)NCCCN3CCN(c4ccc(F)cc4)CC3)cc2nc1CC the results were Vif-A3G inh 3.0%, SW480 rerep 4.5%, Giardia kill 29.2, MCF10A rerep inconclusive, IL1B secr inh 2.2 and Vif-A3F inh 12.1%.
Screening O=C(CS(=O)c1ccccc1[N+](=O)[O-])Oc1ccc(Br)cc1 (centres undefined) returned Vif-A3G inh -2.8%, SW480 rerep -1.1%, Giardia kill -18.5, MCF10A rerep -0.8%, IL1B secr inh -62.4* and Vif-A3F inh 5.7%.
Cc1cc(C)c2c(n1)SCC(=O)N2CC(=O)Nc1cccc(C)c1C was read as Vif-A3G inh 7.5% and Vif-A3F inh -5.7%.
Screening CC(C)=CCc1c2c(c3occ(-c4ccc(O)c(O)c4)c(=O)c3c1O)C=CC(C)(C)O2 returned Vif-A3G inh -13.0%, SW480 rerep 14.8%, Giardia kill -16.1, MCF10A rerep 9.2µM*, IL1B secr inh -61.6* and Vif-A3F inh 0.9%.
Screening COC(=O)c1ccc(NC(=O)CSc2n[nH]c(CC(C)C)n2)cc1 returned Vif-A3G inh -0.1% and Vif-A3F inh -3.6%.
`NS(=O)(=O)c1ccc(Nc2nc(-c3ccc(O)cc3)cs2)cc1` gave Vif-A3G inh -11.2%, SW480 rerep inconclusive, Giardia kill 4.0, MCF10A rerep 6.4%, IL1B secr inh inconclusive and Vif-A3F inh -0.8%.
C[C@H]1CCC[C@]2(C)C[C@H]3OC(=O)C(CN4CCCCCC4)[C@H]3C=C12 (some centres undefined) was read as Vif-A3G inh inconclusive, SW480 rerep inconclusive, Giardia kill 12.7, MCF10A rerep inconclusive, IL1B secr inh -98.1* and Vif-A3F inh 1.4%.
CSc1nc2ccc(S(=O)(=O)N3CCOCC3)cc2s1 was read as Vif-A3G inh 1.8%, SW480 rerep -0.5%, Giardia kill 7.8, MCF10A rerep 1.8%, IL1B secr inh -14.5 and Vif-A3F inh 2.1%.
Cc1cc2c(n1-c1ccc(C(=O)NCc3ccccc3Cl)cc1)CCCC2 was read as Vif-A3G inh -3.4% and Vif-A3F inh -5.5%.
For CCc1ccc2[nH]c(=O)c(CN(Cc3ccccc3OC)Cc3nnnn3Cc3ccco3)cc2c1 the results were Vif-A3G inh -19.8%, SW480 rerep inconclusive, Giardia kill 25.8, MCF10A rerep inconclusive, IL1B secr inh -81.8* and Vif-A3F inh 2.4%.
